Many of the other results were omitted from the sample, so hits are more common in it than they were.
Cycloheximide cs: Cycloheximide Counterscreen for Small Molecule Inhibitors of Shiga Toxin. cell reporter, cycloheximide protein synthesis inhibition counterscreen. max response, %. 300,000 compounds, 12% hits; in the data active = max response mostly above about 13%, no sharp cut-off; inactive = mostly below about 14%; note: read at 38.3 µM for the half of the compounds with a filed dose
LmPK inh: qHTS Assay for Inhibitors of Leishmania Mexicana Pyruvate Kinase (LmPK) | Potency, µM (highest dose often 57.5 µM), actives largely listed as inhibitors | 290,000 compounds, 0.37% hits | purified LmPK, Kinase-Glo ATP luminescence, 1 h
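Pyruvate kinase activity monitored as ATP production (luciferase luminescence). Conditions: 0.1 nM enzyme, 0.5 mM PEP, 0.1 mM ADP, 1 h, RT; normalized against uninhibited and no-enzyme wells.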
TbPYK inhibitor: qHTS of Trypanosoma Brucei Inhibitors | 410,000 compounds, 0.12% hits | AID 624173, 2012 | Potency, µM (highest dose often 76.8 µM), most hits filed as inhibitors | pyruvate kinase (Trypanosoma brucei), Q57TT1 | TbPYK enzyme, Kinase-Glo Plus ATP luminescence, 45 min; note: nearly all actives have a fitted effect of over 50% in size
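In this concentration-response screen, enzyme-free wells defined baseline while DMSO plates tracked drift. Each reaction combined TbPYK, substrate, compound and 130 uM ADP for 45 min at room temperature. Kinase-Glo Plus luminescence gave the signal.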
Shiga toxin inh: A qHTS for Small Molecule Inhibitors of Shiga Toxin; Vero cells, Shiga toxin protein synthesis inhibition reporter; inhibition, % at 38.7 µM; 290,000 compounds, 9.2% hits; AID 2315, 2010; in the data active = inhibition mostly above about 28%, no sharp cut-off; inactive = mostly below about 43%
RE007 growth inh: qHTS Assay for Inhibitors of the HIV-1 protein Vpr. S. pombe RE007 Vpr strain, BacTiter-Glo ATP luminescence, 24 h. Potency, µM (titrated, usually from 92.2 µM), usual class: inhibitors. 360,000 compounds, 0.21% hits. AID 651644, 2012; active = well fitted falling curve with a large enough effect; inconclusive = small, poorly fitted or top-dose-only effect; inactive = no such curve, though single readings can be large or run the other way; note: nearly all actives have a fitted effect of over 50% in size
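Fission yeast strain RE007, carrying one chromosomally integrated HIV-1 vpr copy, was seeded at OD 0.01 in PMG+AL medium with 23 nL pinned compound. After 24 h at 30 °C and 99% humidity, viability was read by BacTiter-Glo luminescence.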
Giardia FBPA inh: qHTS Assay for Inhibitors of Fructose-1,6-bisphosphate Aldolase from Giardia Lamblia. A8B2U2. purified Giardia FBPA. Potency, µM (doses to about 59.6 µM), actives largely listed as inhibitors. 290,000 compounds, 0.71% hits; note: nearly all actives have a fitted effect of over 55% in size
Target sequence (A8B2U2 whole entry, looked up): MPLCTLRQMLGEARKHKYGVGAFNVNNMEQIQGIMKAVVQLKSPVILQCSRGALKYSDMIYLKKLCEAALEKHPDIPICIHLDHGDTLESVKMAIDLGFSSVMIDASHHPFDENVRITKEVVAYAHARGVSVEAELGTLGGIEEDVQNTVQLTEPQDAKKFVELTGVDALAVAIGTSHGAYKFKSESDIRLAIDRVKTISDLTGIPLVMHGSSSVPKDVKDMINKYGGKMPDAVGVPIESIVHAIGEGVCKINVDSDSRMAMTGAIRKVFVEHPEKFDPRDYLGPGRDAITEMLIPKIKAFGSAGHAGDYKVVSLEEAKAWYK
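Giardia FBPA (40 nM reagent) was preincubated 10 min at RT with compound (up to 57.5 uM final), then substrate plus GAPDH/TPI/NAD/arsenate coupling system with diaphorase/resazurin was added; resorufin fluorescence (525/598 nm) was read after 20 min.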
Numbers stand for hits; . = inactive; ? = inconclusive; / = no result shown; + = active, no number; [ ] = remark or other dose. Unless noted, calls come from the whole dose curve; as a rule, active = well fitted curve in the direction sought with a large enough effect; inconclusive = small, poorly fitted or top-dose-only effect, or another doubt; inactive = no such curve, though single readings can be large; an effect the other way counts as inactive or inconclusive.

SMILES | Cycloheximide cs | LmPK inh | TbPYK inhibitor | Shiga toxin inh | RE007 growth inh | Giardia FBPA inh
Cc1cccc(C(=O)Nc2sc3c(c2C#N)CCCCC3)c1 | 44 | . | . | 85 | . | .
CC(=O)c1ccc(NC(=O)CNCC(c2ccccc2)N(C)C)cc1 (stereo unspecified) | . | . | . | . | . | .
Cc1ccc(NC(=O)CCc2c(C)nc3c(-c4ccc(F)cc4)c(C)nn3c2C)cc1F | / | / | . | / | / | /
COc1ccc(C2=NOC(C(=O)NCc3ccco3)C2)cc1 (stereo unspecified) | 27.1 | . | . | . | . | .
CC(C)c1ccc(-c2nnc(N)s2)cc1 | 66 | . | . | 54 | . | .
Cc1cccnc1NC(=O)c1ccc(OCC2CCCO2)cc1 (stereo unspecified) | / | / | . | / | . | /
CC(C)(O)c1[nH]c2ccc(C(F)(F)F)cc2c1C(C)(C)O | 7.9 | . | . | . | . | .
O=C(CN(C(=O)CCC(=O)Nc1nccs1)c1cccc(C(F)(F)F)c1)NCC1CCCO1 (stereo unspecified) | . | . | . | . | . | .
CCCOc1ccc(NC2=CC(=O)CC(C)(C)C2)cc1 | 17 | . | . | . | . | .
COc1ccc(CNC(=O)c2cc(-c3ccco3)on2)cc1 | . | . | . | . | . | .
Cn1c(N)c(C(=O)COC(=O)CNC(=O)c2ccccc2F)c(=O)n(C)c1=O | / | / | . | / | . | /
COC(=O)c1ccc(CNC(=O)c2cc(COc3cncc(Cl)c3)on2)cc1 | . | . | . | . | . | /
Cc1ccc(O)c(NC(=O)c2ccco2)c1 | 35.6 | . | . | 55.5 | ? | .
CCc1ccc(C2C(C(=O)Nc3ccccc3C)=C(C)Nc3nc(SCc4cccc(OC)c4)nn32)cc1 (stereo unspecified) | / | / | . | / | / | /
O=C1C(O)=C(O)C(=O)C(O)=C1O | / | / | . | / | / | 13µM
Nc1nc(-c2ccc3c(c2)CCCC3)cs1 | 35.9 | . | . | 92.6 | ? | .
CCc1cccc(NC(=O)Cn2c(=O)c3cccn3c3ccccc32)c1 | . | . | . | . | . | /
CC(=O)O[C@@]1(C(C)=O)CCC2C3CC(C)C4=CC(=O)CC[C@@]4(C)C3CC[C@]21C (stereo partly specified) | / | / | . | / | / | .
Oc1[nH]c2ccccc2c1N=NC(=S)NCC1CCCO1 (stereo unspecified) | 17.0 | . | . | . | . | .
CN(C)c1ccc(/C=C/c2ccc3c4ccccc4ccc3[n+]2-c2ccccc2)cc1 | . | . | ? | . | 28µM | .
Cc1ccc(CSc2nncn3c2cc2sccc23)cc1 | / | / | . | / | / | /
COCC1CCCN(C(=O)c2ccc3nc(Cc4cccc(Cl)c4)oc3c2)C1 (stereo unspecified) | 42.3 | . | . | 89.4 | . | /
Cc1ccn(CCC(=O)Nc2ccc3c(c2)OCO3)n1 | 24 | . | . | 73 | . | /
CC(=O)Oc1ccc2ccc3ccc(C(C)=O)cc3c2c1 | / | / | . | / | . | /
COCCN1C(=O)CSCC1(C)C(=O)Nc1c(C)cccc1C (stereo unspecified) | / | / | / | / | . | /
SMILES | Cycloheximide cs | LmPK inh | TbPYK inhibitor | Shiga toxin inh | RE007 growth inh | Giardia FBPA inh
COC(c1ccccc1)c1nnc(CCC(=O)NCCCc2ccccc2)o1 (stereo unspecified) | 17 | . | . | . | . | .
CN=c1scc(-c2ccc(OC)cc2)n1/N=C(\C)c1cccnc1 | 32 | . | . | 57 | . | .
CC1(C(=O)NS(=O)(=O)c2ccc(C#N)cc2)CCN1C(=O)CC1CCCCC1 (stereo unspecified) | / | / | . | / | .[18.4 µM] | /
O=C(NC1=NC2CCCCC2N1)c1ccccc1 (stereo unspecified) | 33.5 | . | . | 97.1 | . | .
CC1CCCCN1S(=O)(=O)c1cc2c3c(c1)CC(=O)N3CCC2 (stereo unspecified) | / | / | . | / | / | /
CCn1c(-c2cccnc2Cl)nc2cc(Cl)c(Cl)cc21 | 40 | . | . | 78 | . | .
COc1ccc(C)cc1NC(=O)CCCN1C(=O)CN(C)C1=O | / | / | . | / | . | /
CC(=O)Nc1cccc2c1Cc1ccccc1-2 | 41.3 | . | . | . | . | .
COc1cccc(C=NNC(=O)CCCC(=O)NN=Cc2cccc(OC)c2)c1 | / | / | . | / | . | /
C=CCNC(=O)CC(=O)N/N=C/c1cccs1 | . | . | . | . | . | .
S=c1[nH]c2ccccc2n1CCOc1ccccc1 | 21 | . | ? | / | . | .
CC(=O)Nc1cccc(C(=O)OCC(=O)NC(=O)Cc2ccccc2)c1 | / | / | . | / | . | /
CCC(=O)Nc1ccc2c(c1)ncn2-c1ccc(OC)cc1 | 46 | . | . | 66 | . | .
O=C(Nc1nc(-c2ccc(Cl)s2)cs1)c1cccs1 | 30 | . | . | 98 | ? | .
CCCCCC(=O)/C=C/C=C\CCCCCCCC(=O)O | / | / | / | / | / | .
COc1cc(-c2nnc(SCC(=O)c3cc(C)n(CC4CCCO4)c3C)o2)cc(OC)c1OC (stereo unspecified) | 64 | . | . | + | . | .
COCCCC1CCN(Cc2nc(Cc3ccccc3Cl)no2)CC1 | . | . | . | . | . | .
O=C(NC(=S)N1CCCCCC1)c1ccccc1 | . | . | . | . | . | /
Cc1ccc(C)c(NC(=O)c2cnn(-c3cccc(F)c3)c2C2CCN(C(=O)OC(C)(C)C)CC2)c1 | / | / | . | / | / | /
Cc1nn(C(=O)c2ccc3c(c2)OCO3)c(N)c1-c1ccccc1 | 38.9 | . | . | 76.0 | . | .
COC(=O)Cc1csc(NC(=O)c2ccc3ncsc3c2)n1 | / | / | . | / | . | /
CC1(C(=O)NCCN2CCOCC2)C=CC2(CCCCC2)N1C(=O)c1ccccc1 (stereo unspecified) | 26 | . | . | . | . | .
Cc1ccc(-c2cnn(-c3cccc(C(F)(F)F)c3)c2N)cc1 | 41 | . | . | 89 | . | .
CCOCCCNC(=O)c1ccc2c(c1)ncn2C1CCCC1 | 24 | . | . | 29 | . | .
CCOc1ccc(-c2nnc(NC(=O)c3ccc(OCC(C)C)c(OC)c3)o2)cc1 | 25 | . | . | . | . | .
SMILES | Cycloheximide cs | LmPK inh | TbPYK inhibitor | Shiga toxin inh | RE007 growth inh | Giardia FBPA inh
O=C(Nc1cccc(F)c1)c1c(O)c2ccccc2[nH]c1=O | 23 | . | . | / | . | .
Cc1cccc(CNC(=O)C2CCN(c3nc4ccc(Cl)cc4[nH]3)CC2)c1 | / | / | .[15.4 µM] | / | / | /
O=C(COc1ccc(/C=N/NS(=O)(=O)c2ccccc2)cc1)Nc1ccccc1 | 21 | . | . | . | . | .
CN(C)c1ccc(N2CC(C)(C)C2=O)cc1 | 33 | . | . | 44 | . | .
O=C(/C=C\c1ccccc1)Nc1nccs1 | 38.6 | . | . | 58.8 | . | .
CC12CCC(=O)N1C(C(=O)Nc1nc3c(F)cc(F)cc3s1)CS2 (stereo unspecified) | 21.3 | . | . | . | . | /
COC1OC(CO)C(OC2OC(C(=O)O)C(OC3OC(COS(=O)(=O)O)C(OC4OC(C(=O)O)C(OC5OC(CO)C(OC6OC(C(=O)O)C(OC7OC(COS(=O)(=O)O)C(OC8OC(C(=O)O)=C[C@H](O)C8OS(=O)(=O)O)C(O)C7NC(C)=O)[C@@H](O)C6O)C(O)C5NC(C)=O)[C@@H](O)C4O)C(O)C3NC(C)=O)[C@@H](O)C2O)C(O)C1NC(C)=O (stereo partly specified) | / | / | . | / | / | .
COc1ccc(/C=N/N2C(=O)C3C4C=CC(CC4)C3C2=O)c(OC)c1 (stereo unspecified) | 45.3 | . | . | 54.7 | . | .

High-throughput results: PubChem BioAssay, National Center for Advancing Translational Sciences (NCATS)
